# Active and inactive are the calls of the source.
# Tests used:
# Albumin (Bos taurus) = Albumin (Bos taurus) (UniProt P02769); test: compounds binding labelled BSA control protein – biochemical, small-molecule microarray, Alexa647 label, 635/667 nm fluorescence, artefact control for SMM control protein annotation, profiling panel (AID 1118); details: BSA-A647 binding, fluorescence 635 nm, higher = more signal;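 also: score merges 667 nm emission intensity and signal-to-noise per printed compound spot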
# Chain of Albumin (Bos taurus) (P02769 whole entry, looked up): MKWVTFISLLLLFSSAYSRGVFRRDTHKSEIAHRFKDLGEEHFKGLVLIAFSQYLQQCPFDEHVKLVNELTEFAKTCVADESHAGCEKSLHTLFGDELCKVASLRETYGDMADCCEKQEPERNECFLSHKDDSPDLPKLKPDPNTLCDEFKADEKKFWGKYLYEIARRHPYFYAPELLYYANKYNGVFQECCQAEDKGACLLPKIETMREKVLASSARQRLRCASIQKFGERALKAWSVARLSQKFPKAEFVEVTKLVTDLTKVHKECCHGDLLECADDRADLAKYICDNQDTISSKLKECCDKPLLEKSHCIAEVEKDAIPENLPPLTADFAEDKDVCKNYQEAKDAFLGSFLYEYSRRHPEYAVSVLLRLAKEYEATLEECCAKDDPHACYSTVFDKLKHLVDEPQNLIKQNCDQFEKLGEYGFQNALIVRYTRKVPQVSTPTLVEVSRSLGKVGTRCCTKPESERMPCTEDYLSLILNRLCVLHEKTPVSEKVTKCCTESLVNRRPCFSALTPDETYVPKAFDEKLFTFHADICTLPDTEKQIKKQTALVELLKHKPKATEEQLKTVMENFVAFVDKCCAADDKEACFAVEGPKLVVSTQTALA
# [1] = probe aXIP binding to arrayed compounds – biochemical, NeuroSMM set, 635/667 nm fluorescence, primary screen (AID 1119); details: small-molecule microarray, higher = more signal, called active from +8 up or from −8 down;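 also: probe is the protein aXip251-270 applied at 1 µg/mL to compound-printed slides; binding of probe to printed compounds measured as 667 nm fluorescence plus signal to noise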
# [2] = probe aNOTCH3 binding on compound microarray – biochemical, small-molecule microarray, 635/667 nm fluorescence, primary screen (AID 1120); details: higher = more signal;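 also: probe is a biotin-tagged antibody raised against NOTCH3 rather than NOTCH3 protein; score merges spot fluorescence near 667 nm with spot signal to noise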
# [3] = probe aNOTCH2 binding on compound microarray – biochemical, small-molecule microarray, 635/667 nm fluorescence, primary screen (AID 1121); details: higher = more signal;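 also: score merges feature fluorescence read at 667 nm with its signal to noise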
# [4] = target: Carbonic anhydrase 2 (Homo sapiens) (UniProt P00918); test: compounds binding carbonic anhydrase 2 – biochemical, small-molecule microarray, Alexa647-labelled CAII, profiling panel (AID 1122); details: CAII-A647 binding fluorescence, higher = more signal
# [5] = COS7 lysate on small-molecule microarray, probe aHis, 635 nm (AID 1123); details: COS7 cell lysate, fluorescence, higher = more signal;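 also: z-score combines 667nm fluorescence intensity with signal-to-noise per printed compound spot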
# [6] = probe aLAP1 signal on lysate-treated microarray – cell lysate, small-molecule microarray, COS7 lysate, primary screen (AID 1124); details: probe aLAP1, fluorescence, higher = more signal;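 also: lysate comes from COS7 cells expressing LAP1 and is applied at 0.3 µg/mL; score merges spot fluorescence near 667 nm with signal-to-noise over triplicate slides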
# Sam68 (KHDRBS1) = test: compounds binding KHDRBS1 protein – biochemical, small-molecule microarray, 635 nm fluorescence, primary screen (AID 1125); details: higher = more signal;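 also: score merges 667 nm channel intensity with signal to noise over triplicate slides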
# [7] = system: Chordin-like protein 2 (CHRDL2); test: compounds binding chordin-like 2 – biochemical, small-molecule microarray, 635 nm fluorescence, primary screen (AID 1126); details: fluorescence 635 nm, higher = more signal;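 also: printed compound slides probed with Chrdl2 protein at 4 µg/mL for 1 h at 4 C; score merges 667 nm emission intensity with signal to noise over three replicate slides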
# [8] = target: Concanavalin-A (Canavalia ensiformis) (UniProt P02866); test: compounds binding concanavalin A lectin – biochemical, small-molecule microarray, Alexa647 label, 635 nm, artefact control for SMM control protein annotation, primary screen (AID 1127); details: ConA-A647 binding fluorescence, higher = more signal;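 also: z combines 667 nm emission intensity with signal-to-noise across three replicate slides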
# Chain of Concanavalin-A (Canavalia ensiformis) (P02866 whole entry, looked up): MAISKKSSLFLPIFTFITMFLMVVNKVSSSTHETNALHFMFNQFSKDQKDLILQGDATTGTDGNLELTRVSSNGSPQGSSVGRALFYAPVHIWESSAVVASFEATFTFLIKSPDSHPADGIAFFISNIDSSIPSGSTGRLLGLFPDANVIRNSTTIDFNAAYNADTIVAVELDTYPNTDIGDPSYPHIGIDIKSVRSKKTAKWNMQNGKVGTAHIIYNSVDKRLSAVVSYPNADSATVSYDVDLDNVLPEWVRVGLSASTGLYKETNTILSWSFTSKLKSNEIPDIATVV
# [9] = compounds binding Alexa647 anti-His antibody – biochemical, small-molecule microarray, 635 nm fluorescence, artefact control for SMM control protein annotation, primary screen (AID 1128); details: higher = more signal;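 also: score merges feature fluorescence with signal-to-noise for each printed compound spot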
# [10] = system: Human papillomavirus type 1a E7 protein (residues 1-88); test: HPV1a E7 small-molecule binders, primary screen, biochemical, small-molecule microarray, residues 1-88, 635 nm (AID 1129); details: small-molecule microarray binding, fluorescence 635 nm; higher = more signal
# [11] = target: Focal adhesion kinase 1 (Homo sapiens) (UniProt Q05397); test: PTK2 protein binding on printed compound slides – biochemical, small-molecule microarray, 635/667 nm fluorescence, BSA, DTT, primary screen (AID 1130); details: 635 nm fluorescence, higher = more signal;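 also: composite of spot emission at 667 nm and signal to noise over triplicate slides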
# Chain of Focal adhesion kinase 1 (Homo sapiens) (Q05397 whole entry, looked up): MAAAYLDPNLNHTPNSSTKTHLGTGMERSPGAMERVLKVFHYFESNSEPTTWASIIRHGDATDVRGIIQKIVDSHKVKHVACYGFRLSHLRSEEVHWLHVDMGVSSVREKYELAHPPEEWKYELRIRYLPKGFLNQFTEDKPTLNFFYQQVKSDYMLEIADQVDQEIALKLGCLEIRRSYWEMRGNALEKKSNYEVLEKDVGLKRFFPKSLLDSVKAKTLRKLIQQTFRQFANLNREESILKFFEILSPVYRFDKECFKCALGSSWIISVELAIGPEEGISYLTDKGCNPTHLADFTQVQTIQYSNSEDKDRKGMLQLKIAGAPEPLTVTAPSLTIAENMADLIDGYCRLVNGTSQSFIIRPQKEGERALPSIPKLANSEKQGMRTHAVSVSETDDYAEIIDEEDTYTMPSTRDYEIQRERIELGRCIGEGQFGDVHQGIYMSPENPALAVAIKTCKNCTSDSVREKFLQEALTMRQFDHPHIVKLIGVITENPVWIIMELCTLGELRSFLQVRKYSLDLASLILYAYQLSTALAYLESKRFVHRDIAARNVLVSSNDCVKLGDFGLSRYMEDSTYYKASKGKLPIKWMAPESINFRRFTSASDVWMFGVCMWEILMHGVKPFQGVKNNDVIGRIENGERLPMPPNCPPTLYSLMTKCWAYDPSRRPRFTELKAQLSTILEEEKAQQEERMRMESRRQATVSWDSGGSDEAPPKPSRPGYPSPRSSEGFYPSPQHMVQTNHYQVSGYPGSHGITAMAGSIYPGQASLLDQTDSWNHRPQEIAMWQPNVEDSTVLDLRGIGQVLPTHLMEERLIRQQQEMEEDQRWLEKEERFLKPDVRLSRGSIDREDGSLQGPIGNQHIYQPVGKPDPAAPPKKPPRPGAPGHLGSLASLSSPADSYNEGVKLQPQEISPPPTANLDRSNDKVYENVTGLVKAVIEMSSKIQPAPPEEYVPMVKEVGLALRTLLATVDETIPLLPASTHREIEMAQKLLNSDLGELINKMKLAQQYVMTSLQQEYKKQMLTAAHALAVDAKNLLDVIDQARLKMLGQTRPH
# [12] = system: Fibrinogen (Alexa647-labelled); test: Alexa647-fibrinogen binding to printed small molecules – biochemical, small-molecule microarray, 635/667 nm fluorescence, artefact control for SMM control-protein annotation, profiling panel (AID 1131); details: fibrinogen-A647 binding fluorescence, higher = more signal;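 also: z-score merges 667 nm fluorescence with per-spot signal-to-noise over triplicate slides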
# [13] = target: Follistatin (Homo sapiens) (UniProt P19883); test: FST protein binding to printed compounds – biochemical, small-molecule microarray, 635/667 nm fluorescence, primary screen (AID 1132); details: 635 nm fluorescence, higher = more signal
# Chain of Follistatin (Homo sapiens) (P19883 whole entry, looked up): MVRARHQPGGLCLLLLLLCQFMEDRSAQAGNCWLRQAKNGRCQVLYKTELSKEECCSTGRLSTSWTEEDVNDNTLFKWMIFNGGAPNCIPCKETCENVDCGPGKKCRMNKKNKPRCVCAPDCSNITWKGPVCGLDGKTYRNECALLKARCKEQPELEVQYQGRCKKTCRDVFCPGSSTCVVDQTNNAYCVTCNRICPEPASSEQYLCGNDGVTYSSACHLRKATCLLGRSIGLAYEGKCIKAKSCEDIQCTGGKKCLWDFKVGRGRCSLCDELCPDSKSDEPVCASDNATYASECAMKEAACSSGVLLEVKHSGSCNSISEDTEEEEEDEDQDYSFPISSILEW
# [14] = target: Fibroblast growth factor 2 (Homo sapiens) (UniProt P09038); test: basic fibroblast growth factor binding to printed compounds – biochemical, small-molecule microarray, 635/667 nm fluorescence, primary screen (AID 1133); details: FGF2, fluorescence 635/667, higher = more signal
# Chain of Fibroblast growth factor 2 (Homo sapiens) (P09038 whole entry, looked up): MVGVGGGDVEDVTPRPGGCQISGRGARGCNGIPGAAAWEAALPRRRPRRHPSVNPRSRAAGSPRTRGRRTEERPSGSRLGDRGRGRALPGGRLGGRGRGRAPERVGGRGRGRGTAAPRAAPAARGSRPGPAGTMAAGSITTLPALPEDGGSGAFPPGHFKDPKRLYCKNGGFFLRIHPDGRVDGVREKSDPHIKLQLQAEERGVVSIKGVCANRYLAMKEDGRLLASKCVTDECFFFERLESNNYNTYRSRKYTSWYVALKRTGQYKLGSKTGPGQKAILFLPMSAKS
# [15] = JC-1 mitochondrial potential readout, lung cancer cells – cell-based, A549, JC-1 fluorescence, basal, 24 h, 100 nL, profiling panel (AID 1138); details: higher = more signal;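 also: A549 lung adenocarcinoma cells under basal conditions with no added stimulus; test concentration not given here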
# Lefty1 = Lefty1 protein binding to printed compounds – biochemical, small-molecule microarray, 635/667 nm fluorescence, primary screen (AID 1139); details: fluorescence 635/667, higher = more signal
# [16] = system: wheat germ agglutinin (Triticum aestivum), Alexa647-labelled; test: Alexa647-WGA lectin binding to printed small molecules – biochemical, small-molecule microarray, 635/667 nm fluorescence, artefact control for SMM control-protein annotation, profiling panel (AID 1140); details: WGA-A647 binding, 635 nm fluorescence, higher = more signal;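 also: score merges 667 nm feature emission with signal to noise over triplicate slides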
# [17] = target: Luciferin 4-monooxygenase (Photinus pyralis) (UniProt P08659); test: inhibition of purified Photinus pyralis luciferase – biochemical, luminescence, purified enzyme, 2006 set, primary screen (AID 1141); details: purified firefly luciferase, SteadyGlo luminescence, 30 min; higher = more signal, called active from +8 up or from −8 down;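 also: cell-free assay with purified firefly luciferase at 100 ng per well in PBS; test concentration not given here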
# Chain of Luciferin 4-monooxygenase (Photinus pyralis) (P08659 whole entry, looked up): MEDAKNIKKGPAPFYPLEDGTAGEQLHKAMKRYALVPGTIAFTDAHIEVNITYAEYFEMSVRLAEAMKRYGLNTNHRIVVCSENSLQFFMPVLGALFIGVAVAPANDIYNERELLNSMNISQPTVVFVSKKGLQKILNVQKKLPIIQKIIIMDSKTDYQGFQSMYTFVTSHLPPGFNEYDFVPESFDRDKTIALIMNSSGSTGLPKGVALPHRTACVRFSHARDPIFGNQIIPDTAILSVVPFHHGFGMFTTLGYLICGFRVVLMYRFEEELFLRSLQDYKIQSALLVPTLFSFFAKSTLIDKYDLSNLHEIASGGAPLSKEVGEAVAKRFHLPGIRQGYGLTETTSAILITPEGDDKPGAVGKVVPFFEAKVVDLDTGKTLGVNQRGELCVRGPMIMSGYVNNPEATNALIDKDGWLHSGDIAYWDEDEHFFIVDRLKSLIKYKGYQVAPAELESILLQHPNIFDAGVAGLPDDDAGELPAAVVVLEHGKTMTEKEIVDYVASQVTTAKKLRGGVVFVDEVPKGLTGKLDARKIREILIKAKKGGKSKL
Compound,composite z-score (Albumin (Bos taurus)),composite Z-score [1],composite z-score [2],composite z-score [3],composite z-score [4],composite z-score [5],composite z-score [6],composite z-score (Sam68 (KHDRBS1)),composite z-score [7],composite z-score [8],composite z-score [9],composite z-score [10],composite z-score [11],composite z-score [12],composite z-score [13],composite z-score [14],z-score [15],composite z-score (Lefty1),composite z-score [16],z-score [17]
O=C1O[C@H](c2ccccc2)[C@H](c2ccccc2)N2[C@H]1[C@@H](C(=O)O)[C@]1(C(=O)Nc3ccccc31)[C@H]2c1ccc(OCCO)cc1,1.03,-0.617 (inactive),0.0576,0.024,0.749,1.79,0.59,1.16,-0.192,0.864,1.26,0.823,-0.0003,0.438,0.496,0.293,0.209,-0.193,0.677,-1.01 (inactive)
CC(C)c1ccc(NN2C(C(O)C3=C[C@H]4C[C@@H](C3)C4(C)C)C=CC3C(=O)N(c4ccccc4)C(=O)C32)cc1 (stereo not given in full),0.97,0.378 (inactive),0.333,0.248,0.662,2.04,1.09,1.17,0.4,1.12,0.57,1.07,0.0505,0.953,1.11,0.248,-0.894,0.605,0.632,-1.77 (inactive)
CCOC(=O)C1=C[C@@H](C(C)(C)C)N(S(=O)(=O)c2ccc(C)cc2)[C@H]1c1ccc(OC)cc1,0.847,-0.244 (inactive),0.116,-0.0956,0.392,1.8,0.315,1.3,0.209,1.14,0.772,1.22,1.62,1.02,0.688,0.387,2.61,0.554,0.782,1.95 (inactive)
CC[C@@H](O[Si](C#C[Si](C(C)C)(C(C)C)C(C)C)(C(C)C)C(C)C)c1cn([C@H](C)c2ccccc2)nn1,-0.605,0.515 (inactive),-0.016,-0.171,0.0757,0.365,0.369,0.71,0.26,0.364,0.176,0.57,0.0506,-0.0116,0.548,0.335,-0.213,0.573,0.094,-0.268 (inactive)
CN(C)CCCC[C@@H]1NC(=O)[C@H]2C[C@@H](C(=O)NCCCCCCNC(=O)CS)[C@@H](c3cccc(OCCO)c3)N2C1=O,0.105,0.333 (inactive),-0.195,-0.105,0.249,1.01,0.586,0.378,-0.0352,0.847,1.17,0.593,0.292,0.511,0.52,1,0.115,-0.673,-0.115,0.117 (inactive)
C=CCOC(=O)[C@H]1[C@@H]2C(=O)O[C@@H](c3ccccc3)[C@@H](c3ccccc3)N2[C@@H](c2ccc(OCCOC(=O)[C@H]3C[C@H]4C(=O)NCC(=O)N4[C@H]3c3cccc(OCCO)c3)cc2)[C@]12C(=O)Nc1ccc(I)cc12,-0.0037,0.642 (inactive),0.138,-0.125,0.567,2.2,0.692,1.29,0.866,1.14,0.844,1.06,0.835,0.494,1.41,1.37,-0.715,1.5,0.288,-0.919 (inactive)
C=CCNC(=O)[C@H]1[C@@H]2C(=O)O[C@@H](c3ccccc3)[C@@H](c3ccccc3)N2[C@@H](c2ccc(OCCO)cc2)[C@]12C(=O)N(C(=O)OCCOC)c1ccc(C#CCNC(N)=O)cc12,0.452,-0.0518 (inactive),0.0927,-0.0132,0.396,1.73,0.812,1.22,0.742,1.11,1.9,1.15,0.621,0.811,1.37,1.71,-0.0216,0.707,0.929,-0.0331 (inactive)
O=C1OCCC/C=C\[C@H]2OC34C=CCN(Cc5ccccc5)C(=O)[C@H]3N(CCO)C(=O)[C@@H]4C12 (stereo not given in full),-0.78,0.822 (inactive),0.157,-0.0658,0.885,1.11,0.623,0.747,-0.32,-0.619,-0.941,0.444,-0.287,-0.956,-0.296,-0.259,1.64,0.398,-0.889,-1.56 (inactive)
COC(=O)[C@H]1N=C(c2ccc(OCCCO)cc2)O[C@H]1c1ccccc1N=[N+]=[N-],0.177,0.408 (inactive),0.156,0.273,0.574,2.51,0.285,0.342,0.158,0.656,0.608,1.16,2.19,0.936,0.562,-0.0231,-0.512,-0.401,0.733,-19.2 (active)
[N-]=[N+]=Nc1ccccc1C[C@@]1(C(=O)NCc2ccccc2)N=C(c2ccc(OCCCO)cc2)O[C@@H]1c1ccccc1,0.747,0.157 (inactive),0.446,0.309,0.645,1.99,0.692,1.3,0.621,0.775,1.58,1.22,-0.255,0.695,1.47,0.992,0.945,-0.0651,0.626,-1.39 (inactive)
Cc1cccc([C@H]2C[C@H]3C(Br)=C[C@@]2(CO)C(=O)[C@]32CO2)c1,-0.155,-0.288 (inactive),-0.108,-0.147,0.362,0.182,-0.24,0.671,-0.15,-0.0472,0.338,-0.15,0.259,-1.05,0.39,-0.117,-0.843,0.433,-0.549,0.75 (inactive)
